{"source": "paper PMC7862700", "about": "“An all-to-all approach to the identification of sequence-specific readers for epigenetic DNA modifications on cytosine”", "experiment_in_all_cases": "DAPPL (digital affinity profiling via proximity ligation, sequencing); 10 mM Tris-HCl pH 7.5, 50 mM NaCl, 1 mM DTT, 4% glycerol, room temperature, 30 min; GST-TFs on glutathione beads, 16-mer random dsDNA library, 0.1% formaldehyde crosslink after washing; high values mean tight binding", "key": {"FEV": {"biological_target": "T1, FEV (Homo sapiens, UniProt Q99581 1-238)", "T1 sequence": "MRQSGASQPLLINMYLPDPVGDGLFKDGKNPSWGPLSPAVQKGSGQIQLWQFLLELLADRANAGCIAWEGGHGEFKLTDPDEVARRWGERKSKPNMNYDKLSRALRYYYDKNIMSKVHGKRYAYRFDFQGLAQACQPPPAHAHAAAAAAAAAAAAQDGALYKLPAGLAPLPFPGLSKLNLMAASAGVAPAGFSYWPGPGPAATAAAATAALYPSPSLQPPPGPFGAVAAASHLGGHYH", "conditions": "protein: recombinant; tags: N-terminal GST; dsDNA, one strand shown", "method_in_brief": "(§1)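 Pools of DNA-barcoded human transcription factors, expressed in yeast as GST fusions on glutathione beads and combined with a tag-only sample, were incubated with 200 nmole of a 16-mer random double-stranded DNA library. Incubation took 30 min at room temperature in Tris/NaCl/DTT/glycerol buffer and was followed by washing, 0.1% formaldehyde crosslinking, proximity ligation (BsaI/T4 ligase, 1 h, 37 °C), PCR amplification and sequencing on an Illumina NextSeq500. Binding signal is the ratio of a hexamer's read frequency for a factor to its frequency for the tag-only sample.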"}, "ETV5": {"biological_target": "ETV5 (Homo sapiens, UniProt P41161 1-510)", "sequence (P41161 whole entry)": "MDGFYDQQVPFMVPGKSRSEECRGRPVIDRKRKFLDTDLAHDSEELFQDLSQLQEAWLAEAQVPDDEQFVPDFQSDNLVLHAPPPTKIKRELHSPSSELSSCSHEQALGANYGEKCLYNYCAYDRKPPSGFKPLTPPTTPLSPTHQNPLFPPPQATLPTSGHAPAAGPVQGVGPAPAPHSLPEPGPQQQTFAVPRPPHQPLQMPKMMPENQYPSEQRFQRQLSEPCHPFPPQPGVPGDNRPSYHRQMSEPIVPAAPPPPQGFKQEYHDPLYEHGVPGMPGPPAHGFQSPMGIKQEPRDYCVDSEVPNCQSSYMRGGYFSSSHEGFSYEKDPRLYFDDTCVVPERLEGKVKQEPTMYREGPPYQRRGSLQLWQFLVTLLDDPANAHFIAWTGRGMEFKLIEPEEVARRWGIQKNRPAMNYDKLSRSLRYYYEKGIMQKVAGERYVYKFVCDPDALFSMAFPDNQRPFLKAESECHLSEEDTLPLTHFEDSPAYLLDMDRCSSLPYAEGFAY", "conditions": "protein: recombinant; tags: N-terminal GST; dsDNA, one strand shown", "method_in_brief": "as §1"}, "HSF1": {"biological_target": "HSF1 (Homo sapiens, UniProt Q00613 1-529)", "sequence (Q00613 whole entry)": "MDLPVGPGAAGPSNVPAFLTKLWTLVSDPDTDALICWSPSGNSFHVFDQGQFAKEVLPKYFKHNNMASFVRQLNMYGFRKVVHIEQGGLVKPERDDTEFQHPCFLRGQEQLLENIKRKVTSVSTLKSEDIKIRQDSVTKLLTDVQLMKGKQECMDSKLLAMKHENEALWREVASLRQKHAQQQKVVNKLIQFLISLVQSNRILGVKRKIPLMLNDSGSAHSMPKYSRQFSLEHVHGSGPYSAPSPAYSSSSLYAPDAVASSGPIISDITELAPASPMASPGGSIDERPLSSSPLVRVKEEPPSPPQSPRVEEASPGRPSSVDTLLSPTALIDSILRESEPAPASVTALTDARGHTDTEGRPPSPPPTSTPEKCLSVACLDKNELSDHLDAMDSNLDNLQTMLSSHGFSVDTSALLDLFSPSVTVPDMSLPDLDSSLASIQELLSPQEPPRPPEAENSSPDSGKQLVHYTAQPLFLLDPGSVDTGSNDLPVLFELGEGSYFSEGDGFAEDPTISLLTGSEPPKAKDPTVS", "conditions": "protein: recombinant; tags: N-terminal GST; chain copies: 3; dsDNA, one strand shown", "method_in_brief": "as §1"}, "SPIC": {"biological_target": "T2, SPIC (Homo sapiens, UniProt Q8N5J4 1-248)", "T2 sequence": "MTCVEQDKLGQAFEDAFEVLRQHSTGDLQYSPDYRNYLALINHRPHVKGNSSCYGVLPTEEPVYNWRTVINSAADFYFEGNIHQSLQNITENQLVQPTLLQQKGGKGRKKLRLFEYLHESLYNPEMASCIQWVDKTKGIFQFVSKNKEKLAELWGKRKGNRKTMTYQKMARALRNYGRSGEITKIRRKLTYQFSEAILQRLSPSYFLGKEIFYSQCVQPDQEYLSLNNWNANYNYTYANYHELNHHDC", "conditions": "protein: recombinant; tags: N-terminal GST; dsDNA, one strand shown", "method_in_brief": "as §1"}, "ELF4": {"biological_target": "ELF4 (Homo sapiens, UniProt Q99607 1-663)", "sequence (Q99607 whole entry)": "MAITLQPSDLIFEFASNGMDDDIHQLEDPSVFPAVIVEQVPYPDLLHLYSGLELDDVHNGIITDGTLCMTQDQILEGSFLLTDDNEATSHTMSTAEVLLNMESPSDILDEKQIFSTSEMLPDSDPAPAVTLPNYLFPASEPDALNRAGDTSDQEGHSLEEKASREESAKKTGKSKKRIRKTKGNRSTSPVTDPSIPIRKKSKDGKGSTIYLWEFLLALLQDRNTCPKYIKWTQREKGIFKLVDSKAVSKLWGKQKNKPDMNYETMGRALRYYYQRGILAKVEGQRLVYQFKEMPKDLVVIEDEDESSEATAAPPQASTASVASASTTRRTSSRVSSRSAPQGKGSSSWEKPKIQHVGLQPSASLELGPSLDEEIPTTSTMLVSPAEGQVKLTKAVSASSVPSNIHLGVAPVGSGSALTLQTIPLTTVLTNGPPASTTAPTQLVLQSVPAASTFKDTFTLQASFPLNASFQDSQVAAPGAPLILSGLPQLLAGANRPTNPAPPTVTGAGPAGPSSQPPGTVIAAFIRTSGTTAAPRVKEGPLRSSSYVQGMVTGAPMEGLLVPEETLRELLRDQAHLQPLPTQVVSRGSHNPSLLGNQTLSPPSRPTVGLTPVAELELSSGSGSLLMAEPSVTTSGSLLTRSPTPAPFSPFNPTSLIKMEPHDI", "conditions": "protein: recombinant; tags: N-terminal GST; dsDNA, one strand shown", "method_in_brief": "as §1"}, "ELK4": {"biological_target": "T3, ELK4 (Homo sapiens, UniProt P28324-2 1-405)", "T3 sequence": "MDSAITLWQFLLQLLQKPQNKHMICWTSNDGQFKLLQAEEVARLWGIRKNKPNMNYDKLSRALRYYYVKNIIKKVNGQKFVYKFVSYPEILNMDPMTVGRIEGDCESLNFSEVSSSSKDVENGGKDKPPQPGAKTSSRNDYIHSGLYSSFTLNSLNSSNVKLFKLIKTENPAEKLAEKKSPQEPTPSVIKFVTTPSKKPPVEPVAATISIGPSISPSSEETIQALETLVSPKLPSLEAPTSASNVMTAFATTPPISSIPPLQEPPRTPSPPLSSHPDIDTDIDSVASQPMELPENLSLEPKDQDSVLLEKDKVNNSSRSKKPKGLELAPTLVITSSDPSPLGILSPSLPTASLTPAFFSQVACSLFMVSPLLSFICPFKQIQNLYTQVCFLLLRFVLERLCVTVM", "conditions": "protein: recombinant; tags: N-terminal GST; dsDNA, one strand shown", "method_in_brief": "as §1"}, "ETV2": {"biological_target": "T4, ETV2 (Homo sapiens, UniProt O00321 1-342)", "T4 sequence": "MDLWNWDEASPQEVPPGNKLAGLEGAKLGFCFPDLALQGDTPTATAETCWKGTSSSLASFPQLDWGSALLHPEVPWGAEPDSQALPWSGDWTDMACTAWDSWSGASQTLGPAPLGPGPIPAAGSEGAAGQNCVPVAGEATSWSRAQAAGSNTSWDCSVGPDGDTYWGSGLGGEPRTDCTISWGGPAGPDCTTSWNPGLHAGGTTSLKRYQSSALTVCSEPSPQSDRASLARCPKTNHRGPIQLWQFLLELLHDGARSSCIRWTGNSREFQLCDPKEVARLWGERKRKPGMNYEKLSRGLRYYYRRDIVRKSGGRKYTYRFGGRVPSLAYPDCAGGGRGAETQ", "conditions": "protein: recombinant; tags: N-terminal GST; dsDNA, one strand shown", "method_in_brief": "as §1"}, "ELF3": {"biological_target": "T5, ELF3 (Homo sapiens, UniProt P78545 1-371)", "T5 sequence": "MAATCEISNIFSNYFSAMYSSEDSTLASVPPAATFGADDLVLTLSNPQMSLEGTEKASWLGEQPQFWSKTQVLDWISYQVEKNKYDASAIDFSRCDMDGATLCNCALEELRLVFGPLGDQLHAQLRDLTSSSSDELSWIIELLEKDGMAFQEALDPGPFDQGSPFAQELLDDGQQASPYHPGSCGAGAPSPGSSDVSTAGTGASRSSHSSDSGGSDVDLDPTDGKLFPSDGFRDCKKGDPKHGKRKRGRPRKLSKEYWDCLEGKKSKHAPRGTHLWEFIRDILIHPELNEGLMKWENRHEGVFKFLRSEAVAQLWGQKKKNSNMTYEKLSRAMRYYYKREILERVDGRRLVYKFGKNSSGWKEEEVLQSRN", "conditions": "protein: recombinant; tags: N-terminal GST; dsDNA, one strand shown", "method_in_brief": "as §1"}, "CRX": {"biological_target": "CRX (Homo sapiens, UniProt O43186 1-299)", "sequence (O43186 whole entry)": "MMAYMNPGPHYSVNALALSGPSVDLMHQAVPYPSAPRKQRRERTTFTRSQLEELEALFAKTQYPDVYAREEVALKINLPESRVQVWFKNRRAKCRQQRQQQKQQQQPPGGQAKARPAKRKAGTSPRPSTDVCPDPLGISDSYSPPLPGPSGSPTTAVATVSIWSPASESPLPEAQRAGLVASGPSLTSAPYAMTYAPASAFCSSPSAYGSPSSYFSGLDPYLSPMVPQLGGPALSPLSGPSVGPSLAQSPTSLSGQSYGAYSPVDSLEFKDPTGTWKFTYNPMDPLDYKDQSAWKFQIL", "conditions": "protein: recombinant; tags: N-terminal GST; dsDNA, one strand shown", "method_in_brief": "as §1"}, "ETV1": {"biological_target": "ETV1 (Homo sapiens, UniProt P50549 1-477)", "sequence (P50549 whole entry)": "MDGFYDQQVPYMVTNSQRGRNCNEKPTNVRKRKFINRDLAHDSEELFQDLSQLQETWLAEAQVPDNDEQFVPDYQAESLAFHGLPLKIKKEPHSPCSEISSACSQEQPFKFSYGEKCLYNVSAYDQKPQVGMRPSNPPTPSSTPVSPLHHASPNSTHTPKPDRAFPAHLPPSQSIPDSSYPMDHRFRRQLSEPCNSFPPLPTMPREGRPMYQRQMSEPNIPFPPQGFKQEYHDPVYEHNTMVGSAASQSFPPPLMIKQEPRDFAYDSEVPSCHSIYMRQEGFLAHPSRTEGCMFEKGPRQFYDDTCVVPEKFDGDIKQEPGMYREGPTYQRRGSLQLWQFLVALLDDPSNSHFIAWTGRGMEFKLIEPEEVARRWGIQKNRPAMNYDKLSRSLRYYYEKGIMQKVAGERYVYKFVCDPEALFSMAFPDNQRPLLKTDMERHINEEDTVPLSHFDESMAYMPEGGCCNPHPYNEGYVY", "conditions": "protein: recombinant; tags: N-terminal GST; dsDNA, one strand shown", "method_in_brief": "as §1"}}}
{"sequence": "TTTGGG", "values": [{"measurement": "binding signal", "setting": "FEV", "result": "1.31 fold enrichment (6-mer frequency, TF over GST control)"}, {"measurement": "binding signal", "setting": "ETV5", "result": "1.39 fold enrichment (6-mer frequency, TF over GST control)"}, {"measurement": "binding signal", "setting": "HSF1", "result": "1.36 fold enrichment (6-mer frequency, TF over GST control)"}, {"measurement": "binding signal", "setting": "SPIC", "result": "1.16 fold enrichment (6-mer frequency, TF over GST control)"}, {"measurement": "binding signal", "setting": "ELF4", "result": "1.41 fold enrichment (6-mer frequency, TF over GST control)"}, {"measurement": "binding signal", "setting": "ELK4", "result": "1.41 fold enrichment (6-mer frequency, TF over GST control)"}, {"measurement": "binding signal", "setting": "ETV2", "result": "1.42 fold enrichment (6-mer frequency, TF over GST control)"}, {"measurement": "binding signal", "setting": "ELF3", "result": "1.7 fold enrichment (6-mer frequency, TF over GST control)"}, {"measurement": "binding signal", "setting": "CRX", "result": "1.57 fold enrichment (6-mer frequency, TF over GST control)"}, {"measurement": "binding signal", "setting": "ETV1", "result": "1.43 fold enrichment (6-mer frequency, TF over GST control)"}]}
